HIF-2a block: blocks HIF-2a reporter activity; 786-0 RCC cells HIF-2a reporter, luciferase luminescence, overnight; inhibition, % at 18.8 µM; 0.72% of 360,000 active; AID 624352;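 active means inhibition of the luminescence signal of 40% or more relative to plate controls, in a single-dose primary screen at 18.75 µM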
CF NFkB block: cystic fibrosis NF-kB activation inhibition; AID 588850; KKLEB NF-kB-GFP reporter, PAF-induced, GFP fluorescence overnight; inhibition, % at 5 µM; 0.86% of 360,000 active;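 active means at least 50% inhibition at 5 µM, scaled per plate between neutral and stimulator controls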;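 further: PAF is a Pseudomonas aeruginosa culture filtrate used as stimulus; plate controls were PAF-stimulated DMSO wells for no effect and unstimulated DMSO wells for full effect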
KKLEB cytotox: counter-screen for CF NF-kB inhibitors: cytotoxicity | KKLEB CF airway cells viability, ATPlite luminescence, overnight; active compounds read low; cells stimulated with P. aeruginosa culture filtrate | activity change (cytotoxicity), % at 5 µM | 0.36% of 360,000 active | AID 602141;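 active means corrected activity change at or below -50% at 5 µM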
TRPM1 prom inh: MITF TRPM1 promoter inhibition in SK-MEL-5 cells; 0.83% of 330,000 active; SK-MEL-5 TRPM1 promoter luciferase, 24 h; inhibition, % at 12.5 µM;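 active means mean inhibition across replicates of 60% or more, whatever share of single replicates reaches that level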
Shn3 3UTR inh: reduces Shn3 3'UTR luciferase signal in osteoblasts | Clone20 osteoblast Shn3 3'UTR firefly luciferase, 24 h | inhibition, % at 12.5 µM | 0.52% of 360,000 active;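 active means mean inhibition of at least 75% with every replicate also reaching 75%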;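 further: 0% = median of neutral control wells and 100% = pilot-screen positive control compound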
Peg3 prom inh: Peg3 promoter activity inhibition; HeLa PEG-Prom luciferase reporter, luminescence, overnight; inhibition, % at 20 µM; 1.7% of 360,000 active; AID 588405;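 active means inhibition of at least 50% at 20 µM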
CF NFkB inh conf: CF NF-kB inhibition confirmation, single concentration; shares compounds with CF NFkB block; KKLEB CF airway cells, PAF-induced NF-kB-GFP fluorescence, overnight; inhibition, % at 5 µM; 64% of 1,300 active; in the data active means inhibition above about 40%;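 further: stimulus PAF is a Pseudomonas aeruginosa filtrate and not platelet activating factor; plate controls were DMSO wells with stimulus for no effect and unstimulated DMSO wells for full effect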
Numbers without * were called inactive; . = no result given. Compounds with a hit are over-represented: about 2.8% of the library has one in this group of screens.

SMILES	HIF-2a block	CF NFkB block	KKLEB cytotox	TRPM1 prom inh	Shn3 3UTR inh	Peg3 prom inh	CF NFkB inh conf
CCC(C(=O)Nc1ccccc1C(=O)N1CCCC1)N1C(=O)c2ccccc2C1=O (stereo not drawn)	17.0	11.8	-12.0	6.6	-4.7	7.8	.
CC1(C)O[C@@H]2C[C@H]3[C@@H]4CCC5=CC(=O)C=C[C@]5(C)[C@@]4(F)[C@@H](O)C[C@]3(C)[C@]2(C(=O)CO)O1	20.5	66.9*	37.2	-14.3	16.2	11.9	29.9
Nc1c(Cl)c(Cl)nc(C(=O)N/N=C/c2cccnc2)c1Cl	3.5	51.0*	-7.5	.	4.0	-7.2	39.5
COc1ccc([C@]2(C(C)C)ON(c3ccccc3C(F)(F)F)C2=O)cc1	20.7	58.3*	-8.3	23.0	-25.7	66.2*	51.7*
O=c1cc(-c2ccccc2Cl)oc2cc(O)cc(O)c12	-127.8	66.5*	-0.8	-42.5	81.6	-232.9	76.9*
Cc1ccc(S(=O)(=O)Nc2ccc3cn[nH]c3c2)c(C)c1	15.5	-7.1	1.8	9.9	15.7	19.1	.
CC(C)(C)C1CCSC2=NCCC[C@]2(c2ccccc2)C1 (stereo partly drawn)	5.6	.	.	.	.	.	.
c1ccc2c(-c3cncc4ccccc34)cncc2c1	35.4	76.2*	-32.1	-3.0	22.8	20.1	43.0*
CCOC(=O)C1CCCN(C(=O)c2ccc(Cl)c(S(=O)(=O)N3CCc4ccccc43)c2)C1 (stereo not drawn)	2.2	5.3	-15.5	32.9	15.9	31.4	.
CCn1c2ccccc2c(=O)c2ccccc21	0.6	-2.1	-5.5	-0.2	-18.7	12.9	.
COc1ccc(NC(=O)Cn2ncn3nc(-c4ccc(OC)cc4)cc3c2=O)cc1	-15.8	54.0*	-33.2	6.1	0.7	-10.8	54.8*
Oc1ccc(C[C@H]2CNC(=S)N2CC2CCCN2C[C@H](Cc2ccc(O)cc2)N2C[C@H](Cc3ccccc3)N(CC3CCCCC3)C2=S)cc1 (stereo partly drawn)	-27.7	51.5*	-7.1	34.7	78.8	91.9*	45.4*
C/C=C/COC(=O)c1[nH]c2c(c1C)C(=O)CC(c1ccc(N(C)C)cc1)C2 (stereo not drawn)	-48.6	25.2	-25.9	-26.5	26.0	-40.1	.
COc1ccc(CNC(=O)CN(C(=O)CCC(=O)Nc2nccs2)c2cccc(C)c2)cc1	9.3	-12.6	7.9	6.8	6.1	-2.6	.
Cc1cccc2c1NC(=O)C2(c1ccc(O)cc1)c1ccc(O)cc1	24.3	47.6	-45.1	22.0	-1.1	26.9	.
COc1ccc(Nc2cccc3ccccc23)cc1	-115.4	75.9*	-22.3	-0.6	-14.3	-11.0	-3.9
CCc1nc2ccc(C(=O)Nc3cccc(OCC(=O)N(C)C)c3)cn2c1N(C)Cc1cc2ccccc2s1	-18.5	52.6*	-10.2	.	9.0	72.8*	13.6
COc1ccc(/C=C/C(=O)c2cc(F)ccc2OC(=O)c2ccccc2C)cc1OC	24.5	54.2*	-27.0	48.6	9.3	19.3	45.4*
COc1ccc(-c2cc(C(F)(F)F)nc(N3CCN(c4ccc(F)cc4)CC3)n2)cc1OC	2.8	54.1*	-33.5	-4.1	-14.2	20.4	41.1*
Nc1cc(Cl)ccc1C(=O)OCC(=O)NCC1CCCO1 (stereo not drawn)	-14.9	-7.9	19.4	-0.2	-28.4	-36.2	.
CCOC(=O)N1CCc2c(sc(NC(=O)CN3CCOCC3)c2C(=O)Nc2ccccc2)C1	18.2	56.7*	-8.8	-2.9	1.6	23.7	-0.8
Cn1c(N2CCN(C(c3ccccc3)c3ccccc3)CC2)nc2c1c(=O)[nH]c(=O)n2C	12.4	68.9*	-17.3	1.8	9.7	43.1	83.9*
C[C@@H]1CN([C@H](C)CO)C(=O)c2cc(NC(=O)Nc3ccc(C(F)(F)F)cc3)ccc2O[C@H]1CN(C)S(=O)(=O)c1ccc(Cl)cc1	-0.2	63.6*	-6.1	20.2	11.4	22.7	69.7*
CC(C)(C)c1ccc(C(=O)NCCOc2ccccc2)cc1	5.8	7.2	-0.6	9.4	23.0	-35.1	.
CCN(CC(=O)Nc1ccc2c(c1)OCCO2)S(=O)(=O)c1ccc(F)cc1	-12.4	1.1	-3.0	3.8	0.2	-8.9	.
SMILES	HIF-2a block	CF NFkB block	KKLEB cytotox	TRPM1 prom inh	Shn3 3UTR inh	Peg3 prom inh	CF NFkB inh conf
Cc1nn(-c2ccccc2)c(N2CCCC2)c1/C=N/NC(=O)c1cc(-c2ccccc2)nc2ccccc12	20.4	54.9*	-7.9	8.4	-13.7	55.4*	65.7*
O=C(NCCc1ccccc1)c1coc(=O)c(Br)c1	8.9	69.0*	4.3	-4.4	-9.3	106.8*	75.7*
CCCCN(C)C(=O)c1ccc(Nc2nc(C(N)Cc3ccc(C(F)(F)F)cc3)cs2)nc1 (stereo not drawn)	0.7	50.9*	-43.7	.	12.9	96.4*	20.1
C=C(C)COc1ccc(-c2[nH]ncc2-c2ccc(OC)cc2)c(O)c1	4.7	53.2*	2.0	1.0	10.1	22.3	72.3*
CCC(Sc1nc2n[nH]c(C)c2c(=N)n1-c1cccc(Cl)c1)C(=O)NCCOC (stereo not drawn)	23.9	16.0	-13.0	4.6	22.3	26.0	.
COc1cccc(/C=N/NC(=O)c2c(-c3ccccc3)noc2C)c1OC	11.6	-15.2	1.1	4.9	-8.4	-2.4	.
CC(=O)Oc1c(Br)cc(N(C(C)=O)S(=O)(=O)c2ccccc2)c2ccccc12	-3.3	87.7*	-40.9	32.0	-0.4	-7.9	74.3*
O=C(Nc1cccc([N+](=O)[O-])c1)N1CCCCCC1	-9.6	-10.4	4.6	1.9	-17.7	-2.1	.
O=C(NCCCCCCNC(=O)OCc1ccccc1)OCc1ccccc1	1.3	-11.3	-10.7	-11.1	-7.7	1.5	.
CC(C)Oc1ccccc1C1NC(=O)CCC1[N+](=O)[O-] (stereo not drawn)	5.8	-6.2	-2.1	-2.5	-3.2	2.3	.
COc1ccc(-n2c(SCC(=O)Nc3ccc(Br)cc3)nc(O)cc2=O)cc1	11.9	-6.9	8.0	3.1	-6.1	7.8	.
O=S(=O)(NNc1ncc(C(F)(F)F)cc1Cl)c1ccccc1	-14.5	19.5	-7.3	21.2	2.7	13.5	.
NC(=O)c1ccsc1NC(=O)c1ccc([N+](=O)[O-])o1	-22.5	59.0*	-28.6	66.9*	29.4	47.1	-15.4
Cc1cccc(NC(=O)Nc2ccc(C#N)cc2)n1	-107.5	75.2*	-1.9	18.1	-5.2	62.0*	97.8*
